Among the data in PubChem BioAssay AID588497 (NMMLSC, 2011) are inhibition values, retold here.

For orientation: inhibition means the relative decrease from the control value, in per cent.

The whole screen tested about 360,000 compounds, of which about 780 (0.22%) were called active. Another 4% or so got no clear call; they are omitted. Cut-off read from the data, not from the text of the source: active = inhibition above about 35% (passing the limit was not always enough); inconclusive = no clear call, values can overlap the other calls. This excerpt belongs to a sample that is enriched for actives.

The test system of the assay is Botulinum neurotoxin type F light chain protease (Clostridium botulinum). Kind of assay: BoNT/F light chain protease inhibitors, primary screen, biochemical, flow cytometry, MLPCN library (AID 588497). Note: plate controls were buffer without enzyme for full effect and enzyme alone for no effect. To be noted: Multiplex microsphere protease cleavage assay, at 10 µM, active compounds read high.
On to `Nc1nc2c(Br)ccc(Br)c2cc1C(=O)NCCc1ccccc1`, for which the inhibition was -1% (inactive).
For the compound `COc1ccc(-c2coc3c(C(=O)NC(C)C)cccc23)c(C)c1`, the inhibition is -5.4% (inactive).
With `O=C(Nc1ccc(-c2nnc(-c3ccccc3)o2)cc1)C1CCCO1` (stereo not drawn), the inhibition is -1.7% (inactive).
`CCn1cc(C(=O)NCC2COc3ccccc3O2)c2cc(OC)c(OC)cc2c1=O` (stereo not drawn): the inhibition was -4.2% (inactive).
Take `O=C(CC[C@H]1O[C@@H](n2ccc(=O)[nH]c2=O)[C@H](O)[C@@H]1O)N[C@H](Cc1ccccc1)C(=O)NCCCN1CCCC1=O`: the inhibition is 1.4% (inactive).
As for `Cc1cccc(C)c1Cn1c(C)c(C(=O)NCc2cccc(Cl)c2)sc1=O`, the inhibition is -3.1% (inactive).
`COC(=O)CNc1nc(Cl)nc(N2CCC(C)CC2)n1`: the inhibition is -7.3% (inactive).
The result for `COc1cc(/C=C2\SC(=S)N(Nc3ncc(C(F)(F)F)cc3Cl)C2=O)cc(OC)c1OC` reads 43.1% (active); that for `CCCCN(C=O)c1c(CC)nc2c(OCCC3CCCCC3)cccn12`, -1.8% (inactive).
For `OC[C@@H]1CN(Cc2ccc(-c3ccccc3)cc2)C[C@H](n2cnc3c(NC4CCCC4)ncnc32)O1`, the inhibition was -4.6% (inactive).
The result for `COc1ccc(/C=N/N(C)C2=NS(=O)(=O)c3ccccc32)cc1OC` reads -14.8% (inactive).
Then `Cc1nc2c(OCc3cccc(Cl)c3)cccn2c1N(C)CC1CC1`, with -6.3% (inactive); and `CCC(c1nnnn1-c1ccc2c(c1)OCCO2)N1CCN(c2ccc(C(F)(F)F)cn2)CC1` (stereo not drawn), with 6.4% (inactive).
For the compound `CCN1CCN(C(C(=O)NC2CCCC2)c2cc3c(cc2[N+](=O)[O-])OCO3)CC1` (stereo not drawn), the inhibition was 35.9% (active).
As to `COc1ccc(/C=C/C(=O)c2c(O)cc(OC)cc2OC)cc1`, the inhibition was -3.2% (inactive).
For `NNC(=O)CNC(c1ccccc1)c1cc(Cl)ccc1NC(=O)c1ccccc1` (stereo not drawn), the inhibition was 43.2% (active).
As to `C=C1C(=O)OC2C1CCC(C)=CCCC1(C)OC21` (stereo not drawn), the inhibition was -2.6% (inactive).
`C=CCC[C@@H](CCCCC)OC(=O)/C=C/[C@@H](O)[C@H](O)C[C@H](O)CC=C`: the inhibition was 4.2% (inactive).
The result for `Cc1cc(Br)cn2c(Cc3cccc(F)c3)c(-c3cccc(Br)c3)nc12` reads 5.5% (inactive); that for `Cc1cc(=O)oc2c3c(cc(OCC(=O)NCC(O)c4ccccc4)c12)OC(C)(C)CC3` (stereo not drawn), -2% (inactive).
Then `CCCCOCCCNC(=O)C[C@@H]1C[C@@]2(C(=O)OC)CCCCC=C2N(CCC2=CCCCC2)C1=O`, with 7.8% (inactive); and `COc1ccc(-c2cc(NC=O)c3ncc(-c4cc(OC)c(OC)c(OC)c4)n3c2)c(OC)c1`, with -7.7% (inactive); and `COc1ccc(Br)c(Cn2c(C)c(C(=O)NCc3cccs3)sc2=O)c1`, with 3.6% (inactive).
For `COc1ccccc1NC(=O)C1CCCN(c2cc(C)nc3ncnn23)C1` (stereo not drawn), the inhibition is 4.8% (inactive).
Take `CCCCn1nnnc1C(c1cccc(OC)c1OC)N1CCN(C/C=C/c2ccccc2)CC1` (stereo not drawn): the inhibition is -4.8% (inactive).
Turning to `O=C(C[n+]1cc(Br)cc2ccccc21)c1ccc(F)cc1`, the inhibition was 41.8% (active).
The result for `CCCCc1c(-c2ccc(Cl)cc2)ncn1CCc1ccccc1OC` reads 0.1% (inactive); that for `COC(=O)[C@@]1(Sc2ccc(C)cc2)CC(=O)N(c2cccc(SC)c2)[C@@H]1c1ccccc1`, 4.9% (inactive); that for `CCOc1ccc(/C=C(/C#N)c2nnc(N3CCOCC3)n2-c2ccccc2)cc1OC`, -9.5% (inactive).
On to `Cc1cc(-n2nc(C)cc2C)n2ncc(-c3ccccc3)c2n1`, for which the inhibition was 5.4% (inactive).
The result for `O=C1Nc2ccccc2NC(c2ccc3c(c2)OCO3)=C1N(Cc1ccc(F)cc1)C(=O)c1ccco1` reads -0.6% (inactive).
In the case of `Fc1cccc(Cc2c(-c3ccc(Cl)cc3)nc3ccc(Cl)cn23)c1`, the inhibition was -6% (inactive).
Take `O=C(O)c1cc(S(=O)(=O)NC2CCCc3ccccc32)ccc1O` (stereo not drawn): the inhibition is 49% (active).
